Hits are enriched below; roughly 6.2% of the tested compounds scored in any of these assays.
Gal4-VP16 FLuc = VP16 counterscreen qHTS for inhibitors of ROR gamma transcriptional activity; Potency, µM (highest dose often 53.6 µM), for the others: top-dose activity, negative = inhibition, most hits filed as inhibitors; 310,000 compounds, 3.5% hits; Drosophila S2 Gal4-VP16 UAS-luciferase, luminescence, 20 h;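 also: Gal4-VP16 expression switched on by copper sulfate through the metallothionein promoter; nearly all actives have a fitted effect of over 50% in size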
KinaseGlo FLuc = Counterscreen for Luciferase (Kinase-Glo TM) Inhibition. Luciferin 4-monooxygenase (Photuris pensylvanica), Q27757. Kinase-Glo luciferase, ATP luminescence, 8 min. Potency, µM (doses to about 38.3 µM), for the others: at the highest dose activity change, negative = inhibition, actives largely listed as inhibitors. 200,000 compounds, 0.28% hits. AID 1379, 2008; also: nearly all actives have a fitted effect of over 60% in size
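Inhibition of Kinase-Glo luciferase light generation was assessed at 10 uM ATP in pH 7.2 imidazole buffer, with luminescence measured after eight minutes at ambient temperature.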
RORg inh = qHTS for inhibitors of ROR gamma transcriptional activity; Drosophila S2 Gal4-RORgamma UAS-luciferase reporter, 20 h; Potency, µM (highest dose often 53.6 µM), without a hit: top-dose activity change, negative = inhibition, usual class: inhibitors; 310,000 compounds, 5.4% hits; also: nearly all actives have a fitted effect of over 60% in size
Target sequence (P51450 whole entry, looked up, the tested form may be a part): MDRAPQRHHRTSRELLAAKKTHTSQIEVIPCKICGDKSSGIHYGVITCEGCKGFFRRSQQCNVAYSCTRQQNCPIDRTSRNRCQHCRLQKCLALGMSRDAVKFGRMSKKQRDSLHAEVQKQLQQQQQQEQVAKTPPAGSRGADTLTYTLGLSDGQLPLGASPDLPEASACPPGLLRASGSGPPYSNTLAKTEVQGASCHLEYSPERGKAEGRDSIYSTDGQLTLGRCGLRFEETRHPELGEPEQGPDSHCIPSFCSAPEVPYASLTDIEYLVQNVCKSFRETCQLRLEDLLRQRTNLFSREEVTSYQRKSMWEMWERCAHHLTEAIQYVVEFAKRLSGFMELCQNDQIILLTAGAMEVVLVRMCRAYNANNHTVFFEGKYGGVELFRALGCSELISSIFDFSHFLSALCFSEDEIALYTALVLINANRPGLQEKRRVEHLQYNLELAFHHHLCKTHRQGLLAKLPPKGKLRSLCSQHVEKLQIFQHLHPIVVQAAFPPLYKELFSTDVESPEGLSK
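Luminescence from a UAS-regulated Photinus luciferase reporter in stably transfected Drosophila Schneider cells is measured; decreased signal marks ROR gamma inhibition. Fusion expression is induced by 700 uM copper sulfate for 20 hr.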
An asterisk follows results filed as active; ? = inconclusive; · = no result given; [ ] = remark or other dose. Calls follow the shape of the dose curve; as a rule, active = well fitted curve in the direction sought with a large enough effect; inconclusive = small, poorly fitted or top-dose-only effect, or another doubt; inactive = no such curve, though single readings can be large; an effect the other way counts as inactive or inconclusive. % is scaled to controls: 0 for no effect and ±100 for the full control effect; potency is read from the fitted curve at half-maximal effect.

SMILES	Gal4-VP16 FLuc	KinaseGlo FLuc	RORg inh
CCOc1ccccc1N(CC(=O)NCC1CCCO1)C(=O)CCC(=O)Nc1ccccn1 (stereo not drawn)	-18%	0%	35µM*
Cc1ccccc1OCC(=O)NC(=S)Nc1ccccc1N1CCN(S(C)(=O)=O)CC1	?	·	10µM*
CCOC(=O)CNC(=O)O[C@H]1C(=O)c2ccc(OC)cc2O[C@@H]1c1ccc2c(c1)OCO2	22%	-4%	17%
NC(=S)N/N=C1\CC(c2ccc3c(c2)OCCCO3)Oc2ccc(F)cc21 (stereo not drawn)	0.56µM*	·	-5%
COc1cc(OC)cc(-c2sc3ccccc3c(=O)c2I)c1	-7%	5%[39.9 µM]	43%
COc1ccc(N2CCN(C(=S)Nc3ccc(C)cc3C)CC2)cc1	-17%	-2%	-14%
S=C(S)O[C@@H]1C[C@@H]2C[C@H]1[C@@H]1CCC[C@H]21	1µM*	1%	0.56µM*
CN(/N=C/c1ccncc1)c1cnc2ccccc2n1	-2%	-1%	-16%
Cc1ccc(C(=O)C2CCN(S(=O)(=O)c3ccc(C(=O)O)cc3)CC2)cc1	11%	·	-2%
CC(=O)C1=C(C)NC(SCC(=O)c2cc(Cl)ccc2Cl)=C(C#N)C1c1ccco1 (stereo not drawn)	3.5µM*	-3%	6.3µM*
Cc1ccc2nc(-c3ccc4c(c3)OCCO4)cc(C(=O)O)c2c1	7%[0.365 µM]	6%	5µM*
Cc1cnc(NC(=O)CSC(=S)N2CCOCC2)s1	-13%	·	18%
FC(F)(F)c1cnc(N2CCN(C(=S)NCc3ccccc3)CC2)c(Cl)c1	-15%	·	-10%
O=C(CCc1ccccc1)Nc1nnc(-c2ccc3c(c2)CCCC3)o1	?	0%	14µM*
COc1ccc(C(=O)/C=C/Nc2cccc(O)c2)cc1	2µM*	?	10µM*
Cc1csc(=NC(=O)c2ccccc2)n1C	-6%	-25%	-36%
O=C(N/N=C/c1ccccn1)c1ccc(NC(=O)c2ccc(F)cc2)cc1	11%	·	-6%
CCOC(=O)N1CCN(c2nc(C)c3c(n2)CC(C)CC3=O)CC1 (stereo not drawn)	-9%	-2%	19%
Cc1ccnc(SCc2cc(=O)c(OC(=O)c3ccco3)co2)n1	-1%	1%	0%
O=C(CSc1c(Cl)cccc1Cl)N1CCC(c2nc3ccccc3s2)CC1	-29%	1%	43%
O=C(/C=C/c1cccc(Cl)c1)Nc1ncccn1	21%	3%	31%
CCc1cc2c(COC(=O)c3cccc(NS(C)(=O)=O)c3)cc(=O)oc2cc1O	-9%	·	-4%
O=C1c2ccccc2C(=O)N1CCSc1n[nH]c(=S)s1	11%	1%	-25%
CC(C)CCc1c(O)nc(SCC(C)C)[nH]c1=O	1%	-3%	10%
O=C(NC(=S)Nc1ccc(N2CCN(C(=O)c3ccccc3)CC2)cc1)c1cccs1	?	0%	5.6µM*
SMILES	Gal4-VP16 FLuc	KinaseGlo FLuc	RORg inh
O=C1C=CC(=O)c2c(O)c(Cl)c(Cl)c(O)c21	-5%	-9%	?
Cc1cccc(NC(=O)c2ccc(CN3CCN(Cc4ccccc4)CC3)cc2)c1	-12%	1%	2%
C=CCn1c(NCCc2ccccc2)nc2c1c(=O)n(C)c(=O)n2C	?	3%	0%
COc1ccccc1-c1oc2ccccc2c(=O)c1O	1%	2%	20µM*
Cc1cc(C)cc(NC(=S)NC2CC3CCCC(C2)N3C2CCCC2)c1 (stereo not drawn)	5%	-3%	35µM*
O=C(N/N=C/c1cn[nH]c1-c1ccc(F)cc1)c1ccncc1	-9%	-1%	-13%
CCC(C)NCCOc1cc(C)cc(C)c1C (stereo not drawn)	-16%	0%	5%
COc1cccc2cc(-c3ccnc(N)n3)oc12	-2%	?	1%
Cn1cnc([N+](=O)[O-])c1S(=O)(=O)c1ccc(Cl)cc1	5µM*	-2%	3.5µM*
O=C(c1ccc(F)cc1Cl)N(c1ccccn1)C1CCCCC1	7%	0%	-4%
COCCCNC(=O)c1cc(Nc2ccc(OC)cc2OC)nc2ccccc12	-1%	·	20%
COc1ccc(/C=N/Nc2cc(C)nc(-n3nc(C)cc3C)n2)cc1	0.35µM*	-1%	0.32µM*
C=CC(=O)N=c1sc2ccccc2n1-c1ccccc1	?	5%	10µM*
Cc1ccc(S(=O)(=O)c2nc(S(C)(=O)=O)sc2N2CCC3(CC2)OCCO3)cc1	-4%	·	16%
Cc1cc(-c2ccc(S(=O)(=O)N3CCN(c4ccccc4F)CC3)s2)on1	-6%	·	10%
Cc1c2cc[n+](CCN3CCCCC3)cc2c(C)c2c1[nH]c1ccc(O)cc12	·	-4%[7.66 µM]	·
S=C(S)OC1CC2CC1C1CCCC21 (stereo not drawn)	·	-1%	·
O=C1C(c2ccnc3ccccc23)=C(O)c2ccccc21	?	?	5µM*
NNc1ccc(Cc2ccc(Cl)cc2Cl)nn1	?	-1%	3.5µM*
O=C1N/C(=N/NC(=O)c2cccc3ccccc23)S/C1=C\c1ccccc1OCc1ccccc1	?	-2%	0.63µM*
O=c1[nH]cnc2cc(-c3ccc(Br)cc3)sc12	-3%	·	-1%
O=C(O)CN1C(=O)/C(=C/c2ccc(N3CCCCC3)o2)SC1=S	-1%	·	-16%
O=c1c2ccccc2cnn1CCOc1cccc(Br)c1	-5%	·	10%
CC(=O)Nc1ccc(C(=O)Nc2nc(-c3cccnc3)cs2)cc1	0%	-1%	-33%
COCC(=O)N1CCN(c2ccc([N+](=O)[O-])cc2)CC1	3%	-1%	6%
SMILES	Gal4-VP16 FLuc	KinaseGlo FLuc	RORg inh
CCN(CC)C(=O)c1[nH]cnc1C(=O)N[C@@H](Cc1ccccc1)C(=O)OC(C)(C)C	?	·	10µM*
Cc1ccc2occ(/C=N/NC(=O)c3ccc(O)cc3)c(=O)c2c1	-28%	·	20µM*
CC(C)Cn1c(-c2csc(C(C)C)c2)n[nH]c1=S	-25%[10 µM]	1%	2µM*
O=C1c2ccccc2CC1Sc1nnc(-c2ccncc2)o1 (stereo not drawn)	?	1%	0%
CC1CCCN(S(=O)(=O)c2ccc(C(=O)Nc3nnc(-c4ccccc4Cl)o3)cc2)C1 (stereo not drawn)	0.16µM*	1%	0.1µM*
Cc1nc2sc(C(c3cccs3)N3CC(C)CC(C)C3)c(O)n2n1 (stereo not drawn)	-17%	0%	17%
COc1ccc(NC(=O)N2CC3(CCN(C(=O)c4csnn4)CC3)C2)cc1	-4%	1%	-3%
O=C1C=C[C@@H](O)[C@H]2[C@@H]3C(=O)N(Cc4ccccc4)C(=O)[C@@H]3CC[C@H]12	-3%[10 µM]	·	2%[10 µM]
Cc1ccsc1C(=O)NCCC(c1ccccc1)c1ccccc1	-2%	1%	85%
CC1CCCN(S(=O)(=O)c2ccc(NC(=O)Cn3nnc(-c4ccccc4F)n3)cc2)C1 (stereo not drawn)	2%	1%	56%
CCOC(=O)C1(Cc2ccccc2)CCCN(CCO)C1 (stereo not drawn)	-4%	4%	-6%
CCc1ccc(NC(=S)/N=C(\N)Nc2nc(C)c3cc(CC)ccc3n2)cc1	7.1µM*	-3%	1.1µM*
CSCCCNC(=S)N1CCc2ccccc2C1	?	-1%	3.5µM*
COc1cc(NC(=O)c2ccc(Br)o2)ccc1NC(=O)c1ccccc1Cl	-27%	4%	2%
C/C(=N\NC(=O)c1nnn(-c2nonc2N)c1CN(C)c1ccccc1)c1ccccn1	?	·	-39%
CCOC(=O)c1ccc(-n2ccnc2)c(NC(=O)c2ccc(Cl)cc2)c1	2%	0%	7%

Screening data from PubChem BioAssay.
